From PubChem BioAssay
CYP2C19 activ: human CYP2C19 activators, primary screen, biochemical, luminescence | 96,000 tested, under 10 active | Cytochrome P450 2C19 (Homo sapiens), P33261 | activation factor at 5 µM | recombinant CYP2C19, luciferin-H EGE luminescence; active compounds read high; 0 = fully inhibited enzyme, 1 = untreated enzyme | AID 1025, 2008;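 active = activation factor of at least 2 at 5 µM in the primary screen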;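 also: 0 = wells with 2.5 mM tranylcypromine and 1 = vehicle-only wells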
Target sequence (P33261 whole entry, looked up): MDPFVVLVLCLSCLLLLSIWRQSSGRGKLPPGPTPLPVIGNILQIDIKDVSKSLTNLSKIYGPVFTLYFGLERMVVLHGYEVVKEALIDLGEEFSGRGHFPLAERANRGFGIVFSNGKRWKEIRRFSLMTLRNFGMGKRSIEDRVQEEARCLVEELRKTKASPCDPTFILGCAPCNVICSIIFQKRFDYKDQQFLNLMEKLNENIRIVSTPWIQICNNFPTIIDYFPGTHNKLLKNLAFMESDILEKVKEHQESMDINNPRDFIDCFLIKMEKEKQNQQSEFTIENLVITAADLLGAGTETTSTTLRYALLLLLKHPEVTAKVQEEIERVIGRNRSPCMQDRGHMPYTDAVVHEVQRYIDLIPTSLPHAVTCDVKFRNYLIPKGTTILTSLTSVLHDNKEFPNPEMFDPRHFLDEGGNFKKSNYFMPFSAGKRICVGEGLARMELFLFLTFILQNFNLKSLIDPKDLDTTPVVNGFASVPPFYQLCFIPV
Cav3 T inh: Cav3.2 calcium influx blockers – cell-based, Fluo-4 calcium fluorescence, FDSS, MLSMR library, primary screen; Voltage-dependent T-type calcium channel subunit alpha-1H (Homo sapiens), O95180; Cav3.2-expressing cells; active compounds read low; B-score at 10 µM; actives 4% (n = 100,000);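 active = single-dose well whose peak fluorescence ratio is a statistical outlier from its plate by either plate-standardised score or position-corrected B-score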
CYP2C19 inh: blockers of cytochrome P450 2C19 activity – biochemical, luminescence, ADME assay, primary screen; CYP2C19 Supersomes, luciferin-H EGE luminescence, 30 min; AID 778, 2007; actives 21% (n = 96,000); inhibition, % at 5 µM; P33261;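 active = CYP2C19 inhibition above a set limit at 5 µM in the primary screen, cut at about 50% in these data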;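 also: plate controls were negative control wells for no effect and 2.5 mM tranylcypromine positive control for full effect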
Pyk2 oligo antag: antagonists of Pyk2 self-association, primary screen, Q293 cells, FERM NanoBiT luminescence, HTS. Protein-tyrosine kinase 2-beta (Homo sapiens), Q14289. active compounds read low. z-score (the deposit names both 25 µM and 10 µM). actives 0.83% (n = 99,000). AID 1347419, 2020;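 active = Z-score of -3 or lower, scaled per plate to the spread of control and sample wells; inactive = z-score above -3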;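 also: negative z-score means lost luminescence so less FERM oligomerization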
CYP2C9 inhib: blockers of cytochrome P450 2C9 activity – biochemical, luminescence, ADME assay, primary screen; inhibition, % at 5 µM; AID 777, 2007; P11712; actives 20% (n = 96,000); CYP2C9 Supersomes, luciferin-H conversion;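 active = blocking of liver enzyme CYP2C9 beyond about 50% at 5 µM, limit read from the data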
CYP2C9 activ: human CYP2C9 activators, primary screen, biochemical, luminescence. recombinant CYP2C9, luciferin-H conversion; active compounds read high; factor 1 = untreated enzyme, 0 = blocked. actives 1.4% (n = 96,000). AID 1024, 2008. activation factor at 5 µM;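 active = activation factor of 2 or more for CYP2C9 at a 5 µM dose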;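 also: 0 = sulfaphenazole-blocked wells and 1 = vehicle-only wells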
Active calls of the source: *. Compounds with a hit are over-represented: about 27% of the library has one in this group of screens.

`Cc1ccc(-c2nnc(N3CCCCC3)c3ccccc23)cc1S(=O)(=O)N1CCN(C)CC1` gave CYP2C19 activ 0.9, Cav3 T inh -2.15, CYP2C19 inh 14.6, Pyk2 oligo antag -0.48, CYP2C9 inhib 57.5* and CYP2C9 activ 0.4.
COc1cc(/C=N\NC(=O)c2sc(N)nc2C)cc(OC)c1OC was read as CYP2C19 activ 1.1, Cav3 T inh 1.91, CYP2C19 inh -9.0, Pyk2 oligo antag 1.64, CYP2C9 inhib -13.9 and CYP2C9 activ 1.1.
For CCn1c(SCC(=O)Nc2cc3oc4ccccc4c3cc2OC)nnc1-c1cccs1 the results were CYP2C19 activ 0.6, Cav3 T inh -0.45, CYP2C19 inh 40.9, Pyk2 oligo antag -2.24, CYP2C9 inhib 55.3* and CYP2C9 activ 0.4.
For Cn1cc(C(=O)NC2CCCCCCC2)c(=O)c2cc(S(=O)(=O)N3CCCC3)ccc21 the results were CYP2C19 activ 0.9, Cav3 T inh 0.151, CYP2C19 inh 5.5, Pyk2 oligo antag -1.1, CYP2C9 inhib 84.2* and CYP2C9 activ 0.2.
`Cc1csc(=N)n1CC(=O)N1CCc2ccccc21` gave CYP2C19 activ 1, Cav3 T inh 0.505, CYP2C19 inh -0.2, Pyk2 oligo antag -0.46, CYP2C9 inhib -50.0 and CYP2C9 activ 1.5.
For CCN(CC)S(=O)(=O)c1ccc(NC(=O)c2ccccn2)cc1 the results were CYP2C19 activ 0.7, Cav3 T inh 0.764, CYP2C19 inh 28.5, Pyk2 oligo antag -0.84, CYP2C9 inhib 48.6 and CYP2C9 activ 0.5.
Screening Cc1cccc(N(CC(=O)NC2CCCC2)C(=O)CS(=O)CC(=O)Nc2ccc3c(c2)OCO3)c1 (stereo not drawn) returned CYP2C19 activ 0.7, Cav3 T inh -0.787, CYP2C19 inh 35.0, Pyk2 oligo antag -0.41, CYP2C9 inhib 88.4* and CYP2C9 activ 0.1.
`CCOC(=O)C(CC)n1cnc2c(oc3ccccc32)c1=O` (stereo not drawn) gave CYP2C19 activ 0.9, Cav3 T inh -0.807, CYP2C19 inh 14.0, Pyk2 oligo antag 0.21, CYP2C9 inhib 19.5 and CYP2C9 activ 0.8.
For CC(=O)C1=C(C)NC(SCC(=O)c2ccc(C)cc2)=C(C#N)C1c1ccco1 (stereo not drawn) the results were CYP2C19 activ 0, Cav3 T inh -5.04*, CYP2C19 inh 99.0*, CYP2C9 inhib 96.0* and CYP2C9 activ 0.
For COc1ccc(O)c(-c2cc(-c3cccs3)[nH]n2)c1 the results were CYP2C19 activ 0.6, Cav3 T inh -1.12, CYP2C19 inh 36.8, Pyk2 oligo antag -1.11, CYP2C9 inhib 73.7* and CYP2C9 activ 0.3.
COc1ccc(CCNc2oc(-c3ccc(C)cc3)nc2C#N)cc1OC was read as CYP2C19 activ 1.1, Cav3 T inh -1.07, CYP2C19 inh -12.2, CYP2C9 inhib 50.0* and CYP2C9 activ 0.5.
`O=C(COC(=O)c1ccccc1NC(=O)c1ccco1)NCC1CCCCC1` gave CYP2C19 activ 0.2, Cav3 T inh -0.916, CYP2C19 inh 79.4*, Pyk2 oligo antag -0.42, CYP2C9 inhib 94.7* and CYP2C9 activ 0.1.
Cc1ccc(S(=O)(=O)N2CCCCC2C(=O)NCc2ccco2)cc1 (stereo not drawn) was read as CYP2C19 activ 0.1, Cav3 T inh 1.13, CYP2C19 inh 93.7*, Pyk2 oligo antag 0.15, CYP2C9 inhib 32.8 and CYP2C9 activ 0.7.
Screening CCCNc1nc(-c2cc(C(=O)Nc3ccccc3)on2)cc(C(C)C)n1 returned Cav3 T inh -1.22.
Cc1ccccc1C(=O)c1c[nH]c(C(=O)NCCCn2ccnc2)c1 was read as CYP2C19 activ 0.3, Cav3 T inh 0.913, CYP2C19 inh 67.1*, Pyk2 oligo antag 0.63, CYP2C9 inhib 92.6* and CYP2C9 activ 0.1.
